Among the data in PubChem BioAssay (NCATS) are Z-AUC values, retold here.

A short description of this assay: qHTS drug screen for cell cycle checkpoint inhibitors in PARPi-resistant BRCA-mutant ovarian cancer cell lines. (AID 1963452). To be noted: PEO1/OlaR viability, CellTiter-Glo luminescence, 96 h; measured here: PEO4 Z-AUC; stronger effect = lower value. The method, boiled down:
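PEO1, PEO4 and PEO1/OlaR ovarian cancer cells, 600 per well, exposed 96 h at 37C to a dilution series. Viability read by CellTiter-Glo luminescence, normalized to DMSO and empty wells; activity summarized as Z-AUC.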
For orientation: In qHTS, concentration-response curves come from the screen itself.
As to `O=C(Nc1nc2cccc(-c3ccc(CN4CCS(=O)(=O)CC4)cc3)n2n1)C1CC1`, the Z-AUC is 0.638.

Take `COCCn1c2c([n+](Cc3cnccn3)c1C)C(=O)c1ccccc1C2=O`: the Z-AUC was -3.48. On to `CCc1c2c(nc3ccc(O)cc13)-c1cc3c(c(=O)n1C2)COC(=O)[C@]3(O)CC`, for which the Z-AUC was -3.13. In the case of `CNC(=O)c1c(F)cccc1Nc1nc(Nc2cc3c(cc2OC)CCN3C(=O)CN(C)C)nc2[nH]ccc12` it was -0.708; in that of `CC(C)CC(=O)Nc1n[nH]c2c1CN(C(=O)C1CCN(C)CC1)C2(C)C`, -0.504; in that of `COc1cc2c(cc1-c1c(C)noc1C)ncc1[nH]c(=O)n([C@H](C)c3ccccn3)c12`, -1.54. In the case of `Nc1nc(Nc2ccc(S(N)(=O)=O)cc2)nn1C(=O)c1c(F)cccc1F`, the Z-AUC was -0.463.

Take `NC(=O)c1c(OCc2c(F)cc(Br)cc2F)nsc1NC(=O)NCCCCN1CCCC1`: the Z-AUC is 0.754. In the case of `CCOC(=O)C1=C(C)NC2=C(C(=O)CC(C)(C)C2)C1c1ccc(-c2ccccc2)cc1` (centres undefined) it was 0.977; in that of `Nc1cc(C(F)(F)F)c(-c2cc(N3CCOCC3)nc(N3CCOCC3)n2)cn1`, -0.609; in that of `O=C(Nc1cn[nH]c1-c1nc2ccc(CN3CCOCC3)cc2[nH]1)NC1CC1`, -1.9. The figure for `C[C@@]12O[C@@H](C[C@]1(O)CO)n1c3ccccc3c3c4c(c5c6ccccc6n2c5c31)CNC4=O` is -0.928. The figure for `CNC(=O)c1cc(Oc2ccc(NC(=O)Nc3cc(C(C)(C)C)nn3-c3ccc4ncccc4c3)c(F)c2)ccn1` is 1.19; for `O=C(CCCCCCC(=O)Nc1ccc([C@H]2O[C@@H](CSc3nc(-c4ccccc4)c(-c4ccccc4)o3)C[C@@H](c3ccc(CO)cc3)O2)cc1)NO` it is 0.641.
